# Assay outcomes deposited in PubChem by National Center for Advancing Translational Sciences (NCATS).
# Hits are enriched below; roughly 19% of the tested compounds scored in any of these assays.
# HT1080 IDH1KD tx = kills HT-1080 cells with IDH1 knockdown | Potency, µM (titrated, usually from 46.1 µM), without a hit: at the highest dose activity, negative = toxicity, usual class: cytotoxic | 2% of 360,000 active | AID 686971 | HT-1080 IDH1 knockdown viability, ATP luminescence, 48 h;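 further: 0% = DMSO wells and -100% = cell-free medium wells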
#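 After a 2 h attachment period, IDH1KD HT-1080 cells took pin-transferred compound for 48 h at 37 °C; ATP-based luminescence after 10 min room-temperature reagent incubation reported viability.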
# KB-V1 MDR tox = kills drug-selected multidrug resistant KB-V1 cells | Potency, µM (doses to about 46.1 µM), hits mostly cytotoxic | 3.4% of 400,000 active | KB-V1 MDR cells viability, CellTiter-Glo, 72 h | AID 1347076; further: nearly all actives have a fitted effect of over 60% in size
#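 Cytotoxicity via CellTiter-Glo luminescence after 72 h compound exposure at 37 degrees C. Cells: drug-selected KB-V1 line, DMEM phenol-red free plus 10% FBS. Compounds tested at multiple concentrations; normalized data fitted to concentration-effect curves.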
# DT40 TDP1 no CPT = qHTS for Inhibitors of human tyrosyl-DNA phosphodiesterase 1 (TDP1): qHTS in cells in absence of CPT; DT40 Tdp1-/- hTDP1 cells, no CPT, ATP luminescence, 48 h; Potency, µM (doses to about 46.2 µM), for inactives: at the highest dose activity change, negative = growth inhibition, actives largely listed as inhibitors; 15% of 420,000 active; AID 686978, 2013; further: nearly all actives have a fitted effect of over 55% in size
#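 Camptothecin absent (DMSO only). Human TDP1-complemented DT40 knockout cells, 400 cells/well, 37 °C for minimum 48 hr; ATP measured via CellTiter-Glo, 30 min dark incubation, luminescence.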
# TDP1 cell CPT = DT40-hTDP1 cell growth loss with CPT. Potency, µM (top dose mostly 46.2 µM), for the others: at the top dose activity change, negative = growth inhibition, most hits filed as inhibitors. 12% of 420,000 active. chicken DT40 Tdp1-/-;hTDP1 cells + 20 nM CPT, ATP luminescence, 48 h; further: nearly all actives have a fitted effect of over 55% in size
#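 Chicken DT40 Tdp1-/- cells stably complemented with human TDP1 were seeded at 400 cells/well in medium containing 20 nM camptothecin, exposed to pin-transferred compounds, and grown at 37 °C for at least 48 hr. Viability was read as ATP luminescence.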
# KB-3-1 cytotox = kills parental KB-3-1 adenocarcinoma cells. KB-3-1 viability, CellTiter-Glo ATP luminescence, 72 h. 1.4% of 400,000 active. AID 1347075. Potency, µM (doses to about 46.1 µM), usual class: cytotoxic; further: nearly all actives have a fitted effect of over 60% in size
#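 Multi-concentration cytotoxicity screen in KB-3-1 cells grown in DMEM lacking phenol red with 10% FBS. After 72 h at 37 °C with compound, ATP-dependent luminescence was recorded.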
# HT1080NT lethal = kills 2HG-producing HT-1080-NT fibrosarcoma cells | HT-1080-NT fibrosarcoma viability, CellTiter-Glo ATP luminescence, 48 h | 1.6% of 360,000 active | Potency, µM (top dose mostly 46.1 µM), without a hit: top-dose activity, negative = less viability, usual class: cytotoxic;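 further: NT is the 2HG producing partner of a matched IDH1 knockdown line; 0% = DMSO-treated cells and -100% = media-only wells without cells; nearly all actives have a fitted effect of over 55% in size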
#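 HT-1080-NT; 750 cells/well; 5% FBS RPMI; 48 h compound, 37 degrees C; CellTiter-Glo luminescence; curve fitting and curve-class assignment.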
# Starred values were filed as active, the others as inactive; i = inactive; ? = inconclusive; · = no result given; [ ] = dose if it differs, or a comment. The call rests on the fitted dose curve; in most records, active means well fitted curve in the direction sought with a large enough effect; inconclusive means small, poorly fitted or top-dose-only effect, or another doubt; inactive means no such curve, though single readings can be large; an effect the other way counts as inactive or inconclusive. Unless noted, on the % scale 0 is the no-effect control and ±100 the full control effect; potency means the concentration at half of the fitted maximal effect.
SMILES,HT1080 IDH1KD tx,KB-V1 MDR tox,DT40 TDP1 no CPT,TDP1 cell CPT,KB-3-1 cytotox,HT1080NT lethal
CC(C)C[C@H](NC(=O)c1[nH]cnc1C(=O)Nc1ccccc1F)C(=O)OC(C)(C)C,?,?,23µM*,-89%,?,-23%
CC1(C)CCC[C@@]2(C)C1CC[C@@](C)(O)[C@@H]2CC[C@@](C)(O)C1CO1 (stereo partly drawn),·,·,-5%[9.04 µM],?,·,·
Cc1ccc(Cl)cc1N1CCN(C(=O)Cn2c(-c3cccs3)cc3cc(F)ccc32)CC1,·,i,-8%,-22%,i,·
CC1CC(C)CN(S(=O)(=O)c2ccc(NC(=O)CN3CCCCCC3)cc2)C1 (stereo not drawn),-1%,?,21µM*,16µM*,i,-2%
O=C1CC(C(=O)N2CCOc3ccc(CN4CCC(Oc5cccnc5)CC4)cc3C2)c2ccccc21 (stereo not drawn),·,·,?,-6%[9.04 µM],·,·
CCCc1cc(=O)oc2c(CNc3ccc(OCC)cc3)c(O)ccc12,6%,i,?,12µM*,i,14%
CCCCN(Cc1ccccc1)S(=O)(=O)c1ccc2c(c1)CCN2C(=O)C1CCC1,·,i,-21%,-28%,i,·
CC1CCCC(C)N1C(=O)COC(=O)c1ccc(F)c(S(=O)(=O)N2CCOCC2)c1 (stereo not drawn),0%,i,-9%,2%,i,0%
COC(=O)c1ccccc1NC(=O)c1nn(C)c2c1COc1ccccc1-2,·,·,-2%,-5%,·,·
COCC(C)n1c(SCC(=O)NC(=O)Cc2ccccc2)nc2ccccc2c1=O (stereo not drawn),-2%,i,-21%,?,i,6%
CCC(C)Sc1ccc([C@@H]2[C@@H]3C(=O)N(CC)C(=O)[C@@H]3[C@]3(C(=O)OC)CCCCN23)cc1OC (stereo partly drawn),-9%,i,?,?,i,1%
Clc1ccc(CNc2ncnc3nc[nH]c23)cc1,·,i,?,?,i,·
CCOc1ccc(NC(=O)C(CC)n2nc(-c3ccc(C)c(C)c3)ccc2=O)cc1 (stereo not drawn),·,i,?,?,i,·
Cc1ccc(OCC(=O)Nc2ccc3nc(SCC(=O)N4CCCC4)sc3c2)cc1,·,·,21µM*,?,·,·
Cn1c(SCC(=O)Nc2ccccc2)nc2c([nH]c3ccccc32)c1=O,-3%,i,?,?,i,-4%
Cc1cc(S(=O)(=O)N2CCN=C2c2ccccc2)c(C)cc1Cl,-3%,?,?,-30%,i,-1%
CCCn1nnc(NC(=S)NC(=O)CC)n1,3%,i,18µM*,23µM*,i,2%
O=C1/C(=C\c2ccncc2)CCc2ccccc21,-19%,?,15µM*,13µM*,i,-20%
O=C(Cn1ccc2cc(S(=O)(=O)N3CCCC3)ccc21)NCc1ccc(Cl)cc1,·,i,-27%,?,i,·
CCOc1ccccc1NC(=S)N(Cc1cc2ccc(C)cc2[nH]c1=O)CC1CCCN1CC (stereo not drawn),-29%,i,26µM*,21µM*,13µM*,?
CCOc1ccc(CNc2ccc(N3CCCC3)cc2)cc1,-29%,i,8.2µM*,9.2µM*,i,3%
CC1=C(/C=C/C(C)=C/C=C/C(C)=C/C(=O)O)C(C)(C)CCC1O (stereo not drawn),·,·,21µM*,26µM*,·,·
CCC(c1nnnn1-c1c(C)cccc1C)N1CCN(c2ccc(C(F)(F)F)cc2[N+](=O)[O-])CC1 (stereo not drawn),-10%,i,-58%,?,i,29µM*
CC(=O)c1ccc(OCCCC(=O)NNC(=O)c2ccccn2)cc1,?,i,15µM*,?,?,-2%[9.24 µM]
COc1ccc(CC(N)c2csc(Nc3cc(Oc4ccccc4)ncn3)n2)cc1 (stereo not drawn),?,i,12µM*,16µM*,i,-23%
SMILES,HT1080 IDH1KD tx,KB-V1 MDR tox,DT40 TDP1 no CPT,TDP1 cell CPT,KB-3-1 cytotox,HT1080NT lethal
COC(=O)[C@@]12C[C@@H](CC(=O)NCc3cccs3)C(=O)N(Cc3cccc4ccccc34)C1=CCC(C)(C)C2,?,16µM*,?,?,?,?
O=C(C[C@@H]1C[C@H]2c3cc(NC(=O)c4cccnc4)ccc3O[C@H]2[C@H](CO)O1)NCc1ccc(Oc2ccccc2)cc1,?,i,5.8µM*,13µM*,18µM*,?
COc1ccc(CCC(=O)NCc2ccc3c(c2)CCN3C(=O)c2ccc(C)cc2)cc1,·,·,21µM*,?,·,·
CCN(Cc1ccccc1)S(=O)(=O)c1ccc(F)c(C(=O)Nc2ccc(C(C)C)cc2)c1,·,i,18µM*,15µM*,i,·
CC(C)C[C@@H]1Cc2[nH][nH]c(=O)c2[C@H](c2ccc(Cl)cc2)O1,-9%,?,-25%,-27%,i,2%
O=C1CCSC2(C(=O)N(Cc3ccccc3)c3ccccc32)N1c1ccccc1 (stereo not drawn),·,i,15µM*,9.2µM*,i,·
O=C(Nc1cc(S(=O)(=O)N2CCOCC2)ccc1Cl)c1cc([N+](=O)[O-])ccc1Cl,21µM*,?,15µM*,?,?,9.2µM*
Cc1cc(C)c(C)c(S(=O)(=O)N2CCN(c3ccc(O)cc3)CC2)c1C,?,?,?,-24%,i,?
O=C1CC(c2ccccc2)CC(O)=C1C=NCc1ccccc1Cl (stereo not drawn),?,?,2.3µM*,2.3µM*,?,5.6µM*
CCCN(CCC)CCNC(=O)Cn1ncc2c([nH]c3ccc(C)cc32)c1=O,·,i,-8%,-5%,i,·
Cn1c(N2CCN(C(=O)Nc3ccc(F)cc3)CC2)nc2ccccc21,19%,18µM*,-17%,-2%,i,22%
COc1cc2c(cc1OC)C(COc1ccccc1OC)N(C(=O)C(C)C)CC2 (stereo not drawn),10%,?,-12%,11%,i,9%
Cc1ccc(S(=O)(=O)N(CCCO)Cc2cc3c(C)ccc(C)c3[nH]c2=O)cc1,-3%,i,?,?,i,-3%
CN(C)S(=O)(=O)c1cccc(NC(=S)Nc2cccc3cnccc23)c1,-26%,i,13µM*,16µM*,?,-18%
Cc1ccc(C(=O)Nc2nc3ccccc3c(=O)s2)cc1,7.9µM*,i,18µM*,18µM*,i,?
